# Compounds with a hit are over-represented: about 0.9% of the library has one in this group of screens.
# gsp antagonist: antagonists of gsp mutant (McCune-Albright syndrome); gsp-mutant cells, cAMP HTRF, 30 min; Potency, µM (top dose mostly 76.9 µM), hits mostly inhibitors; 340,000 tested, 0.4% active; calls by dose curve; cell line not stated here;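 further: intracellular cAMP measured with PDE inhibitor Ro 20-1724 present during compound exposure; nearly all actives have a fitted effect of over 65% in size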
#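 G418-selected cells were plated in DMEM/10% FBS for 16-24 h at 37C, then treated with compounds plus the PDE inhibitor […] (300 uM solution added) for 30 min at 37C. Intracellular cAMP was measured by HTRF after 30 min lysis at room temperature.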
# RXFP1 agonist: activates the human relaxin receptor RXFP1. HEK293T-RXFP1 cAMP TR-FRET, 30 min; response scale: percent of porcine relaxin response, buffer zero. 370,000 tested, 0.3% active. Q9HBX9. AID 2676. Potency, µM (series often up to 57.5 µM), most hits filed as activators; active means well fitted activation curve with a large enough effect; inconclusive means small, poorly fitted or top-dose-only effect; further: nearly all actives have a fitted effect of over 60% in size
# Target sequence (Q9HBX9 whole entry, looked up): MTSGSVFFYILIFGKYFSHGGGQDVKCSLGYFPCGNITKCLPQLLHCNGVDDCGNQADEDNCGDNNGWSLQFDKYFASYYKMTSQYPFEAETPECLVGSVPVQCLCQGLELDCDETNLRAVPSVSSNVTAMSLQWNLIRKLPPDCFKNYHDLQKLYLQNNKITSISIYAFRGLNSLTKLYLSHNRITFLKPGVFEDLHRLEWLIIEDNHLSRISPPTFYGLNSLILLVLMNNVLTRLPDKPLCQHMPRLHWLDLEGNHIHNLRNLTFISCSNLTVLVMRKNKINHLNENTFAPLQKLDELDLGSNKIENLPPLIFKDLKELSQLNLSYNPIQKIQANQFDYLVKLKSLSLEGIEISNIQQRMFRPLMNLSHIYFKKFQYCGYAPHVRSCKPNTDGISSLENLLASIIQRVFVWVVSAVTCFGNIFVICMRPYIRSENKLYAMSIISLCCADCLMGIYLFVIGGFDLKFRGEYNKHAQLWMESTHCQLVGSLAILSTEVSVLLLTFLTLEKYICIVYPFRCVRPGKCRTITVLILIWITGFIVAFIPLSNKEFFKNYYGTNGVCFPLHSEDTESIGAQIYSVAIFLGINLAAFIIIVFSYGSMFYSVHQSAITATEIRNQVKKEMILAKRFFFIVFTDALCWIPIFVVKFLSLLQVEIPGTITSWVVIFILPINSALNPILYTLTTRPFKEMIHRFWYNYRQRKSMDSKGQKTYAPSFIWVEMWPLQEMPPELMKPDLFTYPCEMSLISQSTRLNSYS
#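 HEK293 cells stably expressing RXFP1, treated 30 min at 37C with compounds plus PDE4 inhibitor Ro 20174; cAMP measured by HTRF TR-FRET. Normalized to buffer and 29 nM porcine relaxin; EC50 by Hill fit.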
# RXFP1 antagonist: blocks the human relaxin receptor RXFP1; activity change, negative = inhibition, % at 57.5 µM; HEK293-RXFP1, relaxin-stimulated cAMP HTRF, 30 min; active compounds read low; Q9HBX9; 350,000 tested, 0.59% active;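 active means activity change of -60% or lower, but not beyond a set lower limit; inconclusive means change between -60% and -40%, or beyond the set limit; inactive means change above -40%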
# gsp ag: agonists of gsp mutant (McCune-Albright syndrome). AID 624287. 340,000 tested, 0.13% active. Potency, µM (titrated, usually from 76.9 µM), usual class: activators. gsp mutant cells, cAMP HTRF, 30 min; active means well fitted activation curve with a large enough effect; inconclusive means small, poorly fitted or top-dose-only effect, or another doubt; inactive means no such curve, though single readings can be large or run the other way; cell line not stated here;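 further: phosphodiesterase inhibitor Ro 20-1724 added with compounds to block cAMP breakdown; nearly all actives have a fitted effect of over 60% in size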
#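 Cells stably selected in G418 were plated at 2000/well, grown 16-24 hr, then given compounds in DMSO with the PDE inhibitor […] (300 uM solution added) for 30 min at 37C; cAMP was read by HTRF.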
# A number is an active result; i = inactive; ? = inconclusive; nt = no result given; ! = repeats disagree; [ ] = another dose, or the depositor's remark.
SMILES,gsp antagonist,RXFP1 agonist,RXFP1 antagonist,gsp ag
COc1ccccc1NC(=O)COc1ccc(-c2nn(C)c(=O)c3ccccc23)cc1,28µM,i,i,i[15.4 µM]
COc1ccc(Nc2nc3cc(Cl)c(Cl)cc3n3cnnc23)cc1Cl,nt,i,i,nt
CC(C)(CNC(=S)NCCc1ccccc1)CNC(=S)NCCc1ccccc1,35.5µM,i,i,i
Cc1c(C(=O)N(C)c2ccccc2)sc2nc(-c3ccc(F)cc3)cn12,nt,i,i,nt
O=S(=O)(Nc1ccc(Br)cc1)c1ccc2nc(-c3ccccc3)[nH]c2c1,nt,i,nt,nt
CC1=C(C(=O)O)N2C(=O)[C@@H](NC(=O)[C@H](N)C3=CCC=CC3)[C@H]2SC1,nt,nt,i,nt
CCc1c(O)cc2n(c1=O)-c1ccc(Cl)cc1C2(C)C,45µM,i,i,?
O=C(Nc1ccc(F)c(Cl)c1)c1cc(S(=O)(=O)N2CCCc3ccccc32)ccc1F,nt,i,i,nt
O=C1c2cccnc2C(=O)N1Cc1ccc(F)cc1S(=O)(=O)NCc1ccco1,i,25µM,i,?
O=C(Nc1ccc(N2CCN(c3ncccc3C(F)(F)F)CC2)nc1)c1cccs1,50µM,i,-69,i[15.4 µM]
NC(=O)c1nsc(C(=O)N(CC(=O)NC2CCCC2)c2ccc(F)c(Cl)c2)c1N,i,i,-65,i
O=C(Cc1ccc(Cl)cc1)N/N=C/c1cccc(O)c1,50µM,i,i,i
COc1cc(C(C)=O)ccc1OCCCN1CCC(c2noc3cc(F)ccc23)CC1,nt,nt,i,nt
CCc1nnc(NC(=O)c2nc(S(=O)(=O)Cc3ccc(C)cc3)ncc2Cl)s1,28µM,i,i,i[15.4 µM]
CCc1c(C(=O)Nc2ccccc2)c(C)[nH]c(=S)c1C#N,i,i,i,13µM
CC(C)(C)c1cc(=O)[nH]c(SCc2ccccc2)n1,i,i,i,i[15.4 µM]
Fc1ccc(-c2onc3ccc(C4OCCO4)cc23)cc1,11.2µM,i,i,i[15.4 µM]
O=C(Cc1ccccc1)N/N=C/c1cc(Br)cc(Cl)c1O,i,i,-63,i[15.4 µM]
COc1ccc(CC(=O)Nc2cccc(-c3nnc(-c4cccc(C)c4)o3)c2)cc1OC,32µM,i,i,i
COc1ccc(-c2csc(NC(=O)[C@H](C)N3C(=O)C4CC=CCC4C3=O)n2)cc1OC (stereo partly specified),i,nt,i,i
S=c1nc[nH]c2c1[nH]c1ccc(Cl)cc12,i,3.16µM,i,?
O=C(CNC(=O)c1ccccc1Br)N/N=C\c1cc([N+](=O)[O-])cc(Br)c1O,i,i,-67,i
COC(=O)c1cc(-c2ccc3c(c2)OCO3)nc2ccccc12,?,i,i,i
Cc1ccc(C)c(-n2cc(CNCCCn3cccn3)c(-c3ccccc3)n2)c1,i,i,i,i[15.4 µM]
COc1ccc(OC)c(CN2CCCCCC2)c1,i,i,-119,i
SMILES,gsp antagonist,RXFP1 agonist,RXFP1 antagonist,gsp ag
CCOC(=O)c1ccc(Nc2nc3nonc3nc2Nc2cccc(C)c2C)cc1,nt,i,i,nt
CC(C)(C)c1cc(C=O)cc(C(C)(C)C)c1O,nt,nt,i,nt
COc1ccc(CCNS(=O)(=O)c2cc(-c3cc(C)no3)ccc2OC)cc1OC,nt,i,i,nt
Cc1[nH]c(=S)c(C#N)c(C)c1C(=O)Nc1ccccc1,i,i,i,?
CC(=O)N1CCc2c(sc3c2c(=O)n(-c2ccc(C)cc2)c(=O)n3Cc2c(F)cccc2Cl)C1,nt,i,nt,nt
O=C(COc1ccccc1O)Nc1ccc(Cl)cc1,35µM,i,i,i
CC(=O)N(Cc1cccnc1)c1nc2c(F)cc(F)cc2s1,nt,i,i,nt
CCOC(=O)C1=C(COC(=O)/C=C/c2ccc(SC)cc2)NC(=O)NC1C (stereo unspecified),i,i,-76,i[15.4 µM]
c1ccc2c(c1)ncn2CCCOc1ccc2c(c1)CCC2,28µM,i,i,i
Cc1ccc(-n2cc(CNCCCn3cccn3)c(-c3cccc(C)c3)n2)cc1,i,i,-64,i[15.4 µM]
CCOC(=O)c1cnc(-n2nc(C)cc2C)nc1Nc1ccc(O)cc1,11µM,i,i,i
Cc1c(C(=O)N2CCC(C)CC2)c(S(=O)(=O)N(Cc2ccccc2)C(C)(C)C)c(C)n1C,nt,i,i,nt
Cc1ccc(C2=NC(c3ccc(F)cc3)=Nc3ccc(C)cc3N2)cc1,nt,i,i,nt
COc1cc(NC(=O)COc2cc(O)c3c(c2)OC(C)(C)CC3=O)cc(OC)c1OC,35µM,i,nt,nt
Cc1c(C(=O)N(C)Cc2ccccc2)sc2nc(-c3ccc(F)cc3)cn12,nt,i,-68,nt
CN(C)CCN1CCN(c2cccc(Cl)c2)C1=O,nt,nt,i,nt
CCOC(=O)Cc1csc(NC(=O)COc2ccc(N(C)S(=O)(=O)c3cccs3)cc2)n1,35µM,i,i,i
CCc1cc2cc3c(cc2nc1SCC(=O)Nc1nccs1)OCO3,i,13µM,i,?
CCOC(=O)c1cccc(-n2nnc3c(sc4nc(C)c(Br)c(C)c43)c2=O)c1,nt,i,i,nt
Cc1c(C(=O)Nc2ccc(Cl)cc2)c2ccccn2c1CCc1ccncc1,i,i,i,?
CCc1ccc(CN(Cc2ccco2)C(=O)c2ccc(OC)cc2)cc1,nt,i,-63,nt
COc1ccc(C2C(=O)N(C3CCC(C)CC3)CC(=O)N2C2CCCC2)cc1OC (stereo unspecified),nt,i,i,nt
CC(=O)Nc1cccc(NC(=O)CSc2cn(CC(=O)N(C(C)C)C(C)C)c3ccccc23)c1,nt,i,i,nt
N#Cc1ccccc1NC(=O)CN1CCN(Cc2ccccc2)CC1,35.5µM,i,i,i[15.4 µM]
CC(C)(C)OC(=O)CNC(=O)c1[nH]cnc1C(=O)NCCCCCNC(=O)OC(C)(C)C,35µM,i,nt,i
SMILES,gsp antagonist,RXFP1 agonist,RXFP1 antagonist,gsp ag
CCOC(=O)CNC(=S)N(Cc1ccco1)Cc1ccccc1Cl,40µM,i,i,i
Cc1ccc(-c2nn(-c3ccccc3)cc2CO)cc1,i,i,i,i[15.4 µM]
CCC(=O)c1ccc(OCC(=O)Nc2cccc(S(=O)(=O)N(C)c3ccccc3)c2)cc1,28.2µM,i,i,i
CC(=O)N1N=C(c2ccccc2)CC1c1ccc(F)cc1 (stereo unspecified),i,i,i,?
Cc1cc(Cl)c(S(=O)(=O)NC2CCCC2)cc1OCC(=O)NC1CCCCC1,28.2µM,i,i,i
CCOC(=O)c1cccc(NC(=O)CCc2c(C)nn(-c3ccc(N4CCCCC4)nn3)c2C)c1,nt,i,i,nt
Cc1ccc(C(=O)c2ccc([N+](=O)[O-])cc2)cc1,i,i,i,i
CC(=O)c1ccc(NC(=O)CC2Sc3ccccc3NC2=O)cc1 (stereo unspecified),nt,i,nt,nt
O=C(CCCl)NCc1ccccc1,nt,nt,i,nt
C/C(=N\Nc1cc(C)nc(-c2ccccc2O)n1)c1ccccc1,i,i,i,i
Cc1ccc(NC(=O)CSc2ccccc2NC(=O)c2ccccc2Cl)cc1Cl,28µM,i,i,i
COc1cc(O)c(C(=O)c2ccccc2)cc1S(=O)(=O)O,nt,nt,i,nt
CCc1nnc(NC(=O)c2nc(S(=O)(=O)Cc3cccc(C)c3)ncc2Cl)s1,16µM,i,i,i[15.4 µM]
CCCCNC(C(=O)Nc1cccc(S(=O)(=O)N2CCOCC2)c1)c1ccccc1 (stereo unspecified),11µM,i,i,i[15.4 µM]
